Laboratory results taken from PubChem BioAssay AID1035475 (Broad Institute, 2014).
Potency and affinity values are given separately. Records with an inconclusive call do not appear. A call without a number means that no potency is given here. The source made the active and inactive calls.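 The calls were made as follows: active = fluorescent signal drops by 40% or more, counted as a hit; inconclusive = no clear call, values can overlap the other calls; inactive = the rest, including any activity in the opposite direction.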

Experiment: blockers of FN fibrillogenesis by fibroblasts – AH1F cells, Alexa488-FN fluorescence, cherry-picks, dose response (AID 1035475);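 also: AH1F fibroblasts incorporating labeled fibronectin into their extracellular matrix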
Conditions: Alexa488-fibronectin deposition fluorescence, overnight; series mostly up to 35 µM
For `COc1cccc(-c2ccc3c(c2)[C@H]2[C@H](CCN2S(=O)(=O)c2cccc(OC)c2)[C@H](CO)N3)c1`, the outcome was “inactive”.
In the case of `O=C(c1cccnc1)N1C[C@H]2[C@@H](c3ccccc31)[C@H](CO)N2CC1CCCC1`, the outcome is reported as “inactive”.
In the case of `COCC(=O)Nc1ccc2c(c1)C(=O)N(C)[C@@H]1CC[C@H](CC(=O)NCc3ccccc3Cl)O[C@@H]1CO2`, the outcome is reported as “inactive”.
With `COc1ccccc1CC(=O)OC(C)C(=O)Nc1ccc(S(=O)(=O)N2CCCCC2)cc1` (stereo not given) the outcome was “inactive”.
With `COC(=O)C[C@@H]1CC[C@@H]2[C@@H](COc3ccc(NC(=O)Cc4cccs4)cc3C(=O)N2C)O1` the outcome was “inactive”.
In the case of `Cc1ccc(N(CC(=O)NCc2ccco2)S(=O)(=O)c2ccccc2)cc1`, the outcome is reported as “inactive”.
In the case of `COCC(=O)Nc1ccc2c(c1)C(=O)N(C)[C@@H]1CC[C@@H](CC(=O)NCc3ccccc3Cl)O[C@@H]1CO2`, the outcome is reported as “inactive”.
With `CCOC(=O)c1cnc(SCc2nc(N)nc(Nc3ccc(OC)cc3)n2)nc1N` the outcome was “inactive”.
For `C[C@@H]1CN([C@H](C)CO)C(=O)c2cc(-c3ccccc3)cnc2O[C@@H]1CN(C)Cc1ccccc1`, the outcome was “inactive”.
In the case of `N#C[C@@H]1[C@@H](c2ccccc2C2=CCCCC2)[C@@H](CO)N1S(=O)(=O)c1ccccc1`, the outcome is reported as “inactive”.
With `C[C@H]1CN([C@@H](C)CO)C(=O)c2cccc(NC(=O)Nc3ccc(C(F)(F)F)cc3)c2O[C@@H]1CN(C)C(=O)Nc1cccc2ccccc12` the outcome was “inactive”.
In the case of `CO[C@H]1CN(C)C(=O)c2cc(NC(=O)Nc3cc(Cl)cc(Cl)c3)ccc2OC[C@H](C)NC[C@@H]1C`, the outcome is reported as “inactive”.
In the case of `COCC(=O)Nc1ccc2c(c1)C(=O)N(C)[C@@H]1CC[C@H](CC(=O)NCc3ccccc3Cl)O[C@H]1CO2`, the outcome is reported as “inactive”.
With `COc1cccc(CNC(=O)CCc2nnc3ccc(NCCCN4CCCC4=O)nn23)c1` the outcome was “inactive”.
In the case of `CCN1CCN(C(c2ccccc2)c2nnnn2Cc2ccccc2)CC1` (stereo not given), the outcome is reported as “inactive”.
With `CCCCOc1ccc(C(C)NC(=O)C2CCCN(S(=O)(=O)CCC)C2)cc1` (stereo not given) the outcome was “inactive”.
In the case of `COc1cccc(S(=O)(=O)N2CC[C@@H]3[C@H]2c2cc(-c4ccc(C#N)cc4)ccc2N[C@@H]3CO)c1`, the outcome is reported as “inactive”.
With `Cc1ccc([N+](=O)[O-])cc1NC(=O)CN(C(=O)c1ccccc1Cl)C1CCCCC1` the outcome was “inactive”.
In the case of `CC(C)NC(=O)N(C)C[C@H]1Oc2ccc(NC(=O)CCN3CCOCC3)cc2C(=O)N([C@H](C)CO)C[C@@H]1C`, the outcome is reported as “inactive”.
In the case of `C[C@H](O)C#Cc1ccc2c(c1)O[C@H](CN(C)C)[C@H](C)CN([C@@H](C)CO)S2(=O)=O`, the outcome is reported as “inactive”.
With `C[C@H](CO)N1C[C@H](C)[C@H](CN(C)Cc2ccc(-c3ccccc3)cc2)Oc2ccc(NC(=O)C3CCCCC3)cc2C1=O` the outcome was “inactive”.
In the case of `CO[C@@H]1CN(C)C(=O)c2cc(NC(=O)Nc3ccc(Cl)c(Cl)c3)ccc2OC[C@H](C)NC[C@@H]1C`, the outcome is reported as “inactive”.
In the case of `CO[C@H]1CN(C)C(=O)c2ccc(NC(=O)c3ccc(-c4ccccc4)cc3)cc2OC[C@H](C)NC[C@@H]1C`, the outcome is reported as “inactive”.
With `COc1ccc(-c2oc3ncnc(NCCCN4CCOCC4)c3c2-c2ccc(OC)cc2)cc1` the outcome was “inactive”.
In the case of `O=C(c1cccnc1)N1C[C@@H]2[C@H](c3ccccc31)[C@@H](CO)N2CC1CCCC1`, the outcome is reported as “inactive”.
In the case of `COC(=O)c1c(NC(=O)CN2CCN(c3ccccc3Cl)CC2)sc(C)c1C`, the outcome is reported as “inactive”.
With `C[C@@H]1CN([C@H](C)CO)C(=O)c2cc(NC(=O)CCCN(C)C)ccc2O[C@H]1CN(C)Cc1ccc(-c2ccccc2)cc1` the outcome was “inactive”.
For `COCC(=O)Nc1ccc2c(c1)C(=O)N(C)[C@@H]1CC[C@@H](CC(=O)NCc3ccccc3Cl)O[C@H]1CO2`, the outcome was “inactive”.
With `CC(C)Cc1nnc(NC(=O)CSc2nc(N)cc(=O)[nH]2)s1` the outcome was “inactive”.
With `CO[C@H]1CN(C)C(=O)c2cc(NC(=O)Nc3cc(Cl)cc(Cl)c3)ccc2OC[C@@H](C)NC[C@H]1C` the outcome was “inactive”.
In the case of `O=S(=O)(c1ccccc1F)N1CC[C@@H]2[C@H]1c1cc(-c3cccc(F)c3)ccc1N[C@@H]2CO`, the outcome is reported as “inactive”.
With `CSc1ccccc1C(=O)C1CCCN(C(=O)CCc2cccnc2)C1` (stereo not given) the outcome was “inactive”.
For `CN(C)C(=O)c1ccc(-c2ccc3c(c2)[C@H]2[C@H](CCN2C(=O)c2ccc(F)cc2)[C@@H](CO)N3C)cc1`, the outcome was “inactive”.
For `COCC(C)n1c(SCc2nc(N)nc(Nc3ccccc3C)n2)nc2ccccc2c1=O` (stereo not given), the outcome was “inactive”.
For `CO[C@H]1CN(C)C(=O)c2ccc(NC(=O)Nc3ccc(Cl)c(Cl)c3)cc2OC[C@H](C)NC[C@H]1C`, the outcome was “inactive”.
